Compounds without any hit were thinned out: in the full panel of roughly 83,000, 20% have a hit.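 How to read the values: 0–100, growth inhibition (40 = 60% inhibited); 0, no net growth; -100 to 0, cell death (-40 = 40% of starting cells died; -100 = all dead).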 Unmarked numbers belong to inactive results. Calls of active or inactive are those of the source. Rule for the calls: active = growth percent below 10; inactive = the rest.
Tests used:
Assay in all cases: NCI-60 one-dose screen, 48 h (100 = growth as untreated, 0 = no growth, -100 = all killed)
NCI-H322M lung = settings: 10 µM
HOP-62 NSCLC = settings: 10 µM
A549/ATCC NSCLC = settings: 10 µM
COLO 205 colon = settings: 10 µM
DU-145 prostate = settings: 10 µM
MALME-3M melanoma = settings: 10 µM
SF-268 CNS = settings: 10 µM
SF-295 CNS = settings: 10 µM
SF-539 CNS = settings: 10 µM
UACC-257 melanoma = settings: 10 µM
M14 melanoma = settings: 10 µM
HCT-15 colon = settings: 10 µM
HT29 colon = settings: 10 µM
SNB-75 CNS = settings: 10 µM
SNB-19 CNS = settings: 10 µM
SK-MEL-5 melanoma = settings: 10 µM
UACC-62 melanoma = settings: 10 µM
SK-MEL-28 melanoma = settings: 10 µM
SK-MEL-2 melanoma = settings: 10 µM
HL-60(TB) leukemia = settings: 10 µM unless noted

Compound	growth (NCI-H322M lung)	growth (HOP-62 NSCLC)	growth (A549/ATCC NSCLC)	growth (COLO 205 colon)	growth (DU-145 prostate)	growth (MALME-3M melanoma)	growth (SF-268 CNS)	growth (SF-295 CNS)	growth (SF-539 CNS)	growth (UACC-257 melanoma)	growth (M14 melanoma)	growth (HCT-15 colon)	growth (HT29 colon)	growth (SNB-75 CNS)	growth (SNB-19 CNS)	growth (SK-MEL-5 melanoma)	growth (UACC-62 melanoma)	growth (SK-MEL-28 melanoma)	growth (SK-MEL-2 melanoma)	growth (HL-60(TB) leukemia)
O=C(/C=C/c1ccccc1)c1nc2ccccc2n1Cc1ccc(F)cc1	37%	-26% (active)	24.8%	-43.4% (active)	2.92% (active)	-28.3% (active)	10.8%	-11% (active)	-89.1% (active)	-1.28% (active)	-20.8% (active)	-70.1% (active)	-49.5% (active)	3.39% (active)	-47.9% (active)	11%	-39% (active)	-26.4% (active)	18.9%	-25.3% (active)
O=C(/C=C/c1ccc(Br)cc1)c1nc2ccccc2n1Cc1ccc(Br)cc1	39%	-22.1% (active)	30%	-39.8% (active)	17.9%	-42.9% (active)	29.9%	-34.9% (active)	-60.2% (active)	-4.85% (active)	-26.7% (active)	-68.4% (active)	-27.6% (active)	45%	-66.9% (active)	1.54% (active)	-66.5% (active)	-43.9% (active)	2.53% (active)	-13.2% (active)
CC[C@]12C=CCN3CC[C@@]4(c5ccc(OC)cc5N(C)[C@H]4[C@@](O)(C(=O)OC)[C@@H]1OC(=O)CCC[P+](C1CCCCC1)(C1CCCCC1)C1CCCCC1)[C@@H]32	24.5%	4.26% (active)	14.1%	-63.6% (active)	15.7%	-96.1% (active)	-54.1% (active)	-13.5% (active)	-86.5% (active)	-80.9% (active)	-78% (active)	76.6%	-56.7% (active)	-61.4% (active)	-60% (active)	-98.4% (active)	-97.3% (active)	-85.9% (active)	-84.9% (active)	-37.1% (active)
O=C(NCCCCC(c1ccc(F)cc1)c1ccc(F)cc1)Nc1ccc([N+](=O)[O-])c(C(F)(F)F)c1	6.54% (active)	-29% (active)	6% (active)	-100% (active)	20.9%	-25.8% (active)	18.5%	-4.61% (active)	-28.2% (active)	-15.7% (active)	-23.1% (active)	0.604% (active)	-11% (active)	-9.8% (active)	17.1%	-100% (active)	-14.9% (active)	16.5%	-71% (active)	–
N#C[Se]CC(=O)Nc1cccc(C(F)(F)F)c1	-19.6% (active)	-57.6% (active)	-50.4% (active)	-1.16% (active)	-13% (active)	-95.3% (active)	2.88% (active)	-72.7% (active)	-91% (active)	-33.3% (active)	-42.7% (active)	-84.8% (active)	-31.9% (active)	-23.5% (active)	-88.1% (active)	-73.4% (active)	-77.4% (active)	-63.2% (active)	-31.1% (active)	0.147% (active)
C=CC[Se]C(=O)c1cncc(C(=O)[Se]CC=C)c1	-46.2% (active)	-60.6% (active)	7.53% (active)	-47.3% (active)	5.92% (active)	-67% (active)	7.42% (active)	-55.8% (active)	-99.9% (active)	-75% (active)	-86.7% (active)	-37.4% (active)	-14.4% (active)	-61.4% (active)	-97.5% (active)	-36.3% (active)	-62.3% (active)	-39% (active)	-54.1% (active)	-26.2% (active)
COc1ccc(OC)c(/C=C/C(=O)c2nc3ccccc3n2Cc2ccc(F)cc2)c1	6.69% (active)	-40.4% (active)	8.34% (active)	-58.3% (active)	4.91% (active)	-36.9% (active)	14.8%	-21.3% (active)	-80.4% (active)	15.3%	-7.79% (active)	-61.8% (active)	-44.7% (active)	15.4%	-38.9% (active)	-21.1% (active)	-57.6% (active)	-53% (active)	-28.2% (active)	-11.3% (active)
COc1cc(OC)c(S(=O)(=O)N(CCCl)CCCl)cc1C(=O)/C=C/c1cc(OC)c(OC)c(OC)c1	12.9%	-5.79% (active)	3.9% (active)	-89.8% (active)	-30.3% (active)	-15.6% (active)	2.74% (active)	0.899% (active)	-74.1% (active)	-60% (active)	-59.4% (active)	-25.1% (active)	-58.7% (active)	-78.2% (active)	-38.6% (active)	-71.3% (active)	-33.9% (active)	-68.5% (active)	-94.5% (active)	-25.8% (active)
CN(C)CCc1cn(C2CCC2)c2cccc(O)c12	91.2%	82.1%	71.8%	81.1%	91.3%	46.5%	81.6%	76.4%	61.9%	41.8%	15.9%	62.2%	34.9%	58.3%	87%	46.6%	48.9%	3.47% (active)	99.4%	–
COc1cc(OC)c(/C=C/C(=O)c2nc3ccccc3n2Cc2ccc(F)cc2)c(OC)c1	104%	58.9%	88.6%	108%	92.1%	105%	72.1%	75.7%	60.9%	98.3%	103%	78.9%	90.2%	0.098% (active)	51.5%	88.6%	62.5%	92.8%	104%	67.7%
C=CCN=C([Se])NC(=O)c1ccc2c(c1)OCO2	14.8%	26.9%	40.4%	122%	101%	110%	110%	13.7%	67.3%	102%	86.8%	97.1%	96%	26%	39.2%	90.8%	97.9%	111%	143%	106%
C=CC[Se]C(=O)c1ccc(C(=O)[Se]CC=C)s1	-63.7% (active)	-70.9% (active)	1.38% (active)	-64.7% (active)	-92.8% (active)	-47.7% (active)	-39.4% (active)	-52.5% (active)	-97% (active)	-78.4% (active)	-90% (active)	-42.5% (active)	-7.14% (active)	-96.8% (active)	-73.1% (active)	-70.8% (active)	-22.8% (active)	-70.8% (active)	-65.6% (active)	-31.6% (active)
CC[C@]12C=CCN3CC[C@@]4(c5ccc(OC)cc5N(C)[C@H]4[C@@](O)(C(=O)OC)[C@@H]1OC(=O)CCC[P+](c1ccc(C)cc1)(c1ccc(C)cc1)c1ccc(C)cc1)[C@@H]32	-98.4% (active)	-81.6% (active)	-90.3% (active)	-50.2% (active)	-78.5% (active)	-94.4% (active)	-46.3% (active)	-89.1% (active)	-96.6% (active)	-92.7% (active)	-85.3% (active)	-91% (active)	-80.7% (active)	-61.2% (active)	-97.3% (active)	-99.4% (active)	-96.8% (active)	-96.6% (active)	-85.4% (active)	-47.5% (active)
O=C(NC([Se])=NC1CCCCC1)c1ccc2c(c1)OCO2	11.9%	23.3%	26.8%	28.1%	49%	57.3%	122%	6.53% (active)	56.9%	50.5%	60.2%	47.3%	55.6%	10.6%	33.3%	79.3%	76.3%	51.6%	99.6%	65.7%
O=C(/C=C/c1ccc(Cl)cc1)c1nc2ccccc2n1Cc1ccc(Br)cc1	78.8%	65.5%	73.4%	93.6%	66.1%	71.5%	75.3%	73.3%	43.8%	71%	65.4%	21.4%	38.1%	79.2%	65.9%	85%	48.6%	80.1%	83.3%	35.8%
CC1=C(CCC=NNC(N)=O)C2=C(C)C3(CC3)[C@@](C)(O)C(=O)C2=C1	-13% (active)	-78.8% (active)	-28.6% (active)	-91.4% (active)	-29.2% (active)	-93.4% (active)	-31.4% (active)	1.93% (active)	-99.1% (active)	-76.1% (active)	-35.8% (active)	-49.2% (active)	-31% (active)	-96.2% (active)	-38.6% (active)	-100% (active)	-88.1% (active)	-79.8% (active)	-76.9% (active)	–

Source: PubChem BioAssay (NCI)
